The target of this test is PUM1 PUF domain R4-GPS (Homo sapiens, UniProt Q14671 828-1176, N971G;H972P;Q975S). In words: yeast three-hybrid, YBZ-1, SC-Leu-His + 0.5 mM 3-AT, 4 days. The note with it: tags: N-Gal4 AD-HA kept; label: inside an RPR1-promoter hybrid RNA with tandem MS2 sites; ssRNA. In a few lines:
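Each repeat of the Pumilio-1 PUF domain was randomized at its three base-contacting residues, and these libraries were co-expressed from a centromeric plasmid with matching RNA elements in strain YBZ-1. After four days on SC-Leu (input) or SC-Leu-His + 0.5 mM 3-AT (selection), the repeat regions were PCR-amplified and Illumina-sequenced. The interaction score compares variant frequency between input and selection as a log change, computed in log2 with a pseudocount of 1 for absent variants.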
PUM1 PUF domain R4-GPS, sequence (Q14671 828-1176 N971G/H972P/Q975S): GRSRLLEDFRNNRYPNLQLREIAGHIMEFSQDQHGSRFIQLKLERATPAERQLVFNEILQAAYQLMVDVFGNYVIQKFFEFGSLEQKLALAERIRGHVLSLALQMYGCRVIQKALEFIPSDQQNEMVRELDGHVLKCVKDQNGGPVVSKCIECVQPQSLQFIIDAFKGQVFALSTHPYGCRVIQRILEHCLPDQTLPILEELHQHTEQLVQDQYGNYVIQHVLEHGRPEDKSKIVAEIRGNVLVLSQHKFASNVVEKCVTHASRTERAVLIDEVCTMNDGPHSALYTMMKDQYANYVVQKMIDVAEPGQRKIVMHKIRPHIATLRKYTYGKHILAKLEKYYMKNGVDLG
“GGCUAGAACUAGUGGAUCCCCCGGCGCCCGGCGGCUCGAGCCCGGGUAAGUGUAUAUAGUCUGCAUGCCGCCGGGCGCCAUGCCUGCAGGUCGACUCUAGAAAACAUG”: the binding signal was 2.94 log2 enrichment (interaction score).
The figure for “GGCUAGAACUAGUGGAUCCCCCGGCGCCCGGCGGCUCGAGCCCGGGUAAGUGUACAUAGUCUGCAUGCCGCCGGGCGCCAUGCCUGCAGGUCGACUCUAGAAAACAUG” is 1.84 log2 enrichment (interaction score).
In the case of “GGCUAGAACUAGUGGAUCCCCCGGCGCCCGGCGGCUCGAGCCCGGGUAAGUGUAAAUAGUCUGCAUGCCGCCGGGCGCCAUGCCUGCAGGUCGACUCUAGAAAACAUG” it was 4.4 log2 enrichment (interaction score).

These data come from paper PMC8384837, “Expanding the binding specificity for RNA recognition by a PUF domain”.
